The values that follow come from PubChem BioAssay (EPA / NIEHS).

Active and inactive are the calls of the source. How the source made its calls: active means hit-call score of the fitted dose curve at least 0.9, where 1 is the maximum; inactive means score below 0.9.

Read-out in this experiment: Bcl-2 (BID) gene, BID (gene 637)
Description: LTEA_HepaRG_BID: Life Technologies and Expression Analysis (LTEA) Assay for Bcl-2 (BID) gene using HepaRG (AID 2283476). The settings on record: mRNA level, 48 h; actives raise or lower the signal. As for the experimental part: LTEA_HepaRG is a cell based, multiplexed-readout assay that uses HepaRG, a human liver cell line, with measurements taken at 48 hours after chemical dosing on a 96-well plate.LTEA_HepaRG_BID is one of 102 assay component(s) measured in the LTEA HepaRG cell culture assay. It is a marker of Cell proliferation, survival, death.Data from the assay component LTEA_HepaRG_BID was analyzed into 1 endpoint. This assay endpoint, LTEA_HepaRG_BID, was analyzed with bidirectional fitting relative to DMSO as the negative control and baseline of activity. Using a type of inducible reporter, measures of mRNA induction for gain or loss-of-signal activity can be used to understand regulation of transcription factor activity. To generalize the intended target to other relatable targets, this assay endpoint is annotated to the cell cycle intended target family, where the subfamily is Cell proliferation, survival, death.
A total of 1060 chemcials from the ToxCast library were tested in eight-point concentration-response experiments. Cell culture and cytotoxicity assays were conducted at Thermo Fisher Scientific's Custom Services facility (Madison, WI). A single lot of human HepaRG cells (Thermo Fisher Scientific, Frederick, MD) was used for the cell culture experiments. 96-well format collagen type I coated plates of human HepaRG cells were prepared using established methods. Briefly, cryopreserved HepaRG cells were thawed, plated at a density of approximately 100,000 cells/well in HepaRG Thaw, Plate, and General Purpose media (HPRG770, Thermo Fisher Scientific), and incubated for 48 hours. 0.5% DMSO was selected as vehicle control to balance the requisite need of DMSO in HepaRG cultures to maintain differentiation (for example, baseline metabolism, proportions of hepatocytes vs. cholangiocytes), while enabling further hepatic receptor pathway activation (for example, PXR and CAR) in response to chemical exposure. 48 hours after plating, the culture medium was replaced with HepaRG Serum-Free Incudtion Media. Cells were exposed to each test chemical in duplicate and maintained in CO2 incubators for another 48 hours. Chemical plates were thawed to room temperature and 200x concentrations of treatment groups were prepared. 8-point conentration-reponse curves were made with the highest exposure at 100 uM, followed by half-log dilutions, all in 0.5% DMSO. Each test plate contained variouse controls, induction positive controls (1mM phenobarbital), cytotoxicity positive controls ([…] aflatoxin B1), vehicle controls (0.5% DMSO), and total lysis controls (0.5% DMSO). Cell morphology images were taken using an Essen IncuCyte FLR automated microscope, with six 96-well plates imaged in about 24 minutes. Images were captured and exported and JPEG files. Spent culture media was transfered to black-well plates for the LDH assay, and remaining media was sorted at -80 C for later use. Cells were treated with RLT buffer and frozen until shipped for gene expression analysis. Total RNA was isolated from the cell suspension in 75 uL of Buffer RLT (Qiagen, Germantown, MD 20874) by Quintiles/Expression Analysis (Durham, NC) using a custom isolation procedure. Total RNA from each plate well was transferred to a preamplification plate. Fluidigm's 96.96 Dynamic ArrayTM (Fluidigm, Amsterdam, the Netherlands) technology was used for gene expression analyses by quantitative reverse transcription polymerase chain reaction (qRT-PCR, performed by Quintiles/Expression Analysis, Durham, NC)89. Standard TaqManTM Assays (Applied Biosystems/ThermoFisher Scientific, Foster City, CA) were used to assess the expression of 93 genes selected based on their selectivity and sensitivity to important hepatic receptors known to be modulated by environmental chemicals; importance in human hepatocyte functionality; and hepatotoxicity. […]
For the compound `CCOC(=O)C(C)Oc1ccc(Oc2nc3ccc(Cl)cc3o2)cc1` (stereo not given), the result was inactive.

Take `c1ccc(Nc2ccccc2)cc1`: the call was inactive.

With `C=CCOC(Cn1ccnc1)c1ccc(Cl)cc1Cl` (stereo not given), the outcome was inactive.

On to `S=C(S)NCCNC(=S)S.[Mn+2].[S-]C([S-])=NCCN=C([S-])[S-].[Zn+2]`, for which the compound was called inactive.

On to `CCCCOCCOCCOCc1cc2c(cc1CCC)OCO2`, for which the compound was classed as inactive.

Turning to `C#CCOC(=O)[C@@H](C)Oc1ccc(Oc2ncc(Cl)cc2F)cc1`, the compound was called inactive.

Consider `CCN(CC)C(=O)c1cccc(C)c1`, for which the outcome was inactive.

As for `COc1c(Cl)ccc(Cl)c1C(=O)O`, the call was inactive.

Take `c1ccc2[nH]c(-c3cscn3)nc2c1`: the call was inactive.

Consider `CCOC(=O)NCCOc1ccc(Oc2ccccc2)cc1`, for which the outcome was inactive.

Consider `CC(C)CCCCCCc1ccc(O)cc1`, for which the result was inactive.

As to `COC(=O)CSc1cc(N=c2sc(=O)n3n2CCCC3)c(F)cc1Cl`, the compound was classed as inactive.

For `COC(=O)c1ccccc1C(=O)O`, the compound was classed as inactive.

With `N[C@@H](Cc1cc(I)c(Oc2ccc(O)c(I)c2)c(I)c1)C(=O)O`, the result was inactive.

With `CCOC(=O)C(C)Oc1ccc(Oc2cnc3cc(Cl)ccc3n2)cc1` (stereo not given), the compound was called inactive.

Consider `CCNc1nc(N)nc(Cl)n1`, for which the outcome was inactive.

On to `O=C(c1ccc(O)cc1O)c1ccc(O)cc1O`, for which the outcome was inactive.

In the case of `CSC(=O)c1cccc2nnsc12`, the compound was classed as inactive.

Take `S=C([S-])NCCNC(=S)[S-].[Mn+2]`: the call was inactive.

As for `CCCCC(CC)CN1C(=O)C2C3C=CC(C3)C2C1=O` (stereo not given), the outcome was inactive.

Regarding `C#C[C@]1(O)CC[C@H]2[C@@H]3CCC4=CC(=O)CC[C@@H]4[C@H]3CC[C@@]21CC`, the outcome was inactive.

For the compound `CCCCOC(=O)[C@@H](C)Oc1ccc(Oc2ccc(C(F)(F)F)cn2)cc1`, the compound was classed as inactive.

On to `OB(O)O`, for which the compound was classed as inactive.

As for `CCOC(=O)c1ccc(O)cc1`, the result was inactive.

On to `O=C(O)C1(C(=O)Nc2ccc(Cl)cc2Cl)CC1`, for which the compound was called inactive.

Consider `CCCN(CCC)c1c([N+](=O)[O-])cc(C(F)(F)F)c(N)c1[N+](=O)[O-]`, for which the outcome was inactive.

`CC(=O)[C@H]1CC[C@H]2[C@@H]3CCC4=CC(=O)CC[C@]4(C)[C@H]3CC[C@]12C`: the compound was classed as inactive.

For the compound `CCCN(CCC)C(=O)SCC`, the outcome was inactive.

Consider `CCCCCCC(C)OC(=O)COc1nc(F)c(Cl)c(N)c1Cl` (stereo not given), for which the compound was called inactive.

Regarding `CCC(C)OC(=O)N1CCCCC1CCO` (stereo not given), the outcome was inactive.

`O=C(Nc1ccc([N+](=O)[O-])cc1Cl)c1cc(Cl)ccc1O`: the compound was called inactive.

In the case of `CCCCC(CC)COC(=O)c1ccccc1C(=O)O` (stereo not given), the compound was called inactive.

As to `N#CSCSc1nc2ccccc2s1`, the call was inactive.

On to `CCCOC(=O)NCCCN(C)C`, for which the outcome was inactive.

Regarding `Cc1nn(C)c(Oc2ccccc2)c1C=NOCc1ccc(C(=O)OC(C)(C)C)cc1`, the call was inactive.

For the compound `CCCCCOC(=O)COc1cc(N2C(=O)C3=C(CCCC3)C2=O)c(F)cc1Cl`, the result was inactive.

Regarding `C[C@]12C[C@H](O)[C@H]3[C@@H](CCC4=CC(=O)CC[C@@]43C)[C@@H]1CC[C@@H]2C(=O)CO`, the outcome was inactive.

In the case of `O=C(O)c1ccccc1`, the compound was classed as inactive.

As for `CC1(C)C(C=C(Cl)Cl)C1C(=O)OCc1cccc(Oc2ccccc2)c1` (stereo not given), the call was inactive.

With `CCSC(=O)N(CC(C)C)CC(C)C`, the call was inactive.
